{"source": "PubChem BioAssay (EPA / NIEHS)", "note": "Inconclusive results are not listed. The source made the active and inactive calls. The calls were made as follows: active = hit-call score of the fitted dose curve at least 0.9, where 1 is the maximum; inconclusive = response in the unintended direction; inactive = score below 0.9."}
{"target": "Cellular tumor antigen p53 (Homo sapiens) (UniProt P04637)", "sequence (P04637 whole entry, looked up, the tested form may be a part)": "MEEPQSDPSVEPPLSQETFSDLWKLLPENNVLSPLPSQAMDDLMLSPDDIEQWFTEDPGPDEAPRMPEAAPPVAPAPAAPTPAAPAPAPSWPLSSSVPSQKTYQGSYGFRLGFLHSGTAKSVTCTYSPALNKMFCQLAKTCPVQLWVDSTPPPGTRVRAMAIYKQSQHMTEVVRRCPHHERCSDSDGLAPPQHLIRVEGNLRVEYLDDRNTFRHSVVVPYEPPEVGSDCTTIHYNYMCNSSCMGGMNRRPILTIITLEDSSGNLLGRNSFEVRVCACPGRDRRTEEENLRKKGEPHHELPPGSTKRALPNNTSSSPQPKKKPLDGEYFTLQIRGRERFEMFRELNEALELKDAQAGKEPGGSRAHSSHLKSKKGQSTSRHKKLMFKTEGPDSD", "experiment": "TOX21_p53_BLA_p2_ratio: Tox21 HCT-116 p53 Agonism Beta-lactamase Assay, Ratio, Phase 2 (AID 2283592)", "source_text": "TOX21_p53_BLA_p2 is a cell-based, single-readout assay that uses HCT116, a human intestinal cell line, […] in a 1536-well plate.TOX21_p53_BLA_p2_ratio is an assay readout measuring reporter gene via receptor activity and designed using inducible reporter (beta lactamase induction) detected with GAL4 b-lactamase reporter gene. The signal is derived from the ratio of cleaved (ch2) to uncleaved (ch1) reporter gene substrate used as the measure of target activity.Data from the assay component TOX21_p53_BLA_p2_ratio was analyzed into 1 assay endpoint. This assay endpoint, TOX21_p53_BLA_p2_ratio, was analyzed in the positive analysis fitting direction relative to DMSO as the negative control and baseline of activity. Using a type of inducible reporter, gain-of-signal activity can be used to understand changes in the reporter gene as they relate to the gene TP53. Furthermore, this assay endpoint can be referred to as a primary readout, because this assay has produced multiple assay endpoints and this ratio serves a reporter gene function to understand target activity. To generalize the intended target to other relatable targets, this assay endpoint is annotated to the DNA binding intended target family, where the subfamily is tumor suppressor.\nThawing Method: Place 14 mL of pre-warmed thaw medium into a 15 mL of conical tub. Remove the vial of cells to be thawed from liquid nitrogen and thaw rapidly by placing at 37C in a water bath with gentle agitation for 1-2 minutes. Decontaminate the vial by wiping with 70% ethanol before opening in a biological safety cabinet. Transfer the vial contents drop-wise into 14 mL of thaw medium in a sterile 15-mL conical tub. Centrifuge cells at 900 rpm for 4 minutes and resuspend in thaw medium. Transfer contents to the T75 tissue culture flask containing Thaw Medium and place flask in a humidified 37C/5% CO2 incubator. Switch to growth medium at first passage.Propagation Method: Aspirate medium, rinse once in DPBS, add 0.25% Trypsin/EDTA and swirl to coat the cell evenly. Add an equal volume of Growth Medium to inactivate Trypsin after 2-3 minutes incubation at 37C. Centrifuge cells at 900 rpm for 4 minutes and resuspend in growth medium. Cell should be passage or fed at least twice a week.Assay Protocol: Harvest cells from culture in growth medium and resuspend in assay medium. 2.2 Dispense 4000 cells/5 uL/well into 1536-well black/clear bottom plates using a Multidrop dispenser. After the cells were incubated at 37C for 5 hours, 23 nL of compounds dissolved in DMSO were transferred to the assay plate by a PinTool resulting in a 217-fold dilution. Incubate the plates for 16 hours at 37C, 5% CO2. Add 1 uL of 6X LiveBLAzer FRET B/G (CCF4-AM) Substrate Mixture to each well using a BioRAPTR dispenser and incubate the plates at room temperature for 2 hours. Measure fluorescence intensity at 460 and 530 nm emission and 405 nm excitation by an Envision detector. Data is expressed as the ratio of 460nm/530nm emissions. Add 4 uL of Cell-titer Glo to each well using BioRAPTR and incubate the plates at room temperature for 2 hours. Measure fluorescence intensity by a VewLux plate reader."}
{"smiles": "O=[N+]([O-])c1ccc(Oc2ccc([N+](=O)[O-])cc2)cc1", "outcome": "inactive"}
{"smiles": "Cc1ccc2ccccc2c1[N+](=O)[O-]", "outcome": "inactive"}
{"smiles": "C=CCCCCCC", "outcome": "inactive"}
{"smiles": "CNC(=O)[C@H](Cc1c[nH]c2ccccc12)NC(=O)[C@@H](CC(=O)NO)CC(C)C", "outcome": "inactive"}
{"smiles": "Cc1ccnc2c1NC(=O)c1cccnc1N2C1CC1", "outcome": "inactive"}
{"smiles": "NC(=O)Cc1cccc2ccccc12", "outcome": "inactive"}
{"smiles": "NCC1CCC(C(=O)Oc2ccc(CCC(=O)O)cc2)CC1", "note": "(stereo not given)", "outcome": "inactive"}
{"smiles": "Cc1cccc(C)c1NC(=O)CN1CCCCCC1", "outcome": "inactive"}
{"smiles": "N[C@H](C(=O)O)[C@@H](O)c1ccc(O)c(O)c1", "outcome": "inactive"}
{"smiles": "Cc1ccc(Cl)c(N)c1Cl", "outcome": "inactive"}
{"smiles": "CC(=O)Oc1cc(C(F)(F)F)ccc1C(=O)O", "outcome": "inactive"}
{"smiles": "COc1ccc(-c2cc(C(F)F)nn2-c2ccc(S(N)(=O)=O)cc2)cc1F", "outcome": "inactive"}
{"smiles": "CC(C)C(=O)O", "outcome": "inactive"}
{"smiles": "CCCCCCCCCCCCOCCCN", "outcome": "inactive"}
{"smiles": "CC(C)CCC[C@@H](C)[C@H]1CC[C@H]2[C@@H]3CC[C@@H]4C[C@H](O)CC[C@]4(C)[C@H]3CC[C@]12C", "outcome": "inactive"}
{"smiles": "[K+]", "outcome": "inactive"}
{"smiles": "CC1(C)CO[C@@H](CC(=O)O)CN1", "outcome": "inactive"}
{"smiles": "C[Se]CCC(N)C(=O)O", "note": "(stereo not given)", "outcome": "inactive"}
{"smiles": "CCC(C)(C)CC", "outcome": "inactive"}
{"smiles": "CO[C@H]1/C=C/O[C@@]2(C)Oc3c(C)c(O)c4c(O)c(c5c(nc6cc(C)ccn65)c4c3C2=O)NC(=O)/C(C)=C\\C=C\\[C@H](C)[C@H](O)[C@@H](C)[C@@H](O)[C@@H](C)[C@H](OC(C)=O)[C@@H]1C", "outcome": "inactive"}
{"smiles": "CN1CCC(=C2c3ccccc3CC(=O)c3sccc32)CC1", "outcome": "inactive"}
{"smiles": "NC(=O)N1c2ccccc2CC(=O)c2ccccc21", "outcome": "inactive"}
{"smiles": "CC(=O)OCC(=O)[C@@]1(O)[C@H](C)C[C@H]2[C@@H]3C[C@H](F)C4=CC(=O)C=C[C@]4(C)[C@H]3[C@@H](O)C[C@@]21C", "outcome": "inactive"}
{"smiles": "CCC(C)(Oc1ccc(C2(c3ccc(OC(C)(CC)C(=O)O)cc3)CCCCC2)cc1)C(=O)O", "note": "(stereo not given)", "outcome": "inactive"}
{"smiles": "[O-][n+]1ccccc1SSc1cccc[n+]1[O-]", "outcome": "inactive"}
{"smiles": "Nc1ccc(N=Nc2ccc(N)cc2)cc1", "outcome": "inactive"}
{"smiles": "NC(=O)CC[C@@H](N)C(=O)O", "outcome": "inactive"}
{"smiles": "O=C1NC(=O)c2cc([N+](=O)[O-])ccc21", "outcome": "inactive"}
{"smiles": "C1=CCC2CC=CC2C1", "note": "(stereo not given)", "outcome": "inactive"}
{"smiles": "CCc1ccc(C(=O)C(C)CN2CCCCC2)cc1", "note": "(stereo not given)", "outcome": "inactive"}
{"smiles": "CCCOC(=O)c1ccc(N)cc1", "outcome": "inactive"}
{"smiles": "CC/C(=C(/CC)c1ccc(OP(=O)(O)O)cc1)c1ccc(OP(=O)(O)O)cc1", "outcome": "inactive"}
{"smiles": "CCCOCC(C)OCC(C)O", "note": "(stereo not given)", "outcome": "inactive"}
{"smiles": "CC(C)(C)NCC(O)COc1cccc2c1CCC(=O)N2", "note": "(stereo not given)", "outcome": "inactive"}
{"smiles": "CN(C)CCN(Cc1ccccc1)c1ccccn1", "outcome": "inactive"}
{"smiles": "O=C(c1ccc2c(c1)C(=O)OC2=O)c1ccc2c(c1)C(=O)OC2=O", "outcome": "inactive"}
{"smiles": "CCCCc1ncc(/C=C(\\Cc2cccs2)C(=O)O)n1Cc1ccc(C(=O)O)cc1", "outcome": "inactive"}
{"smiles": "CCCCCCOC(=O)c1cccnc1", "outcome": "inactive"}
{"smiles": "CC1(C)CC(O)CC(C)(C)N1", "outcome": "inactive"}
{"smiles": "CC(=O)OCC1=C(C(=O)O)N2C(=O)[C@@H](NC(=O)Cc3ccccc3)[C@H]2SC1", "outcome": "inactive"}
